Compounds with a hit are over-represented: about 2.7% of the library has one in this group of screens.
Neddylation inh = cullin neddylation inhibition; P61081+Q13564; TR-FRET cullin neddylation, biochemical; calls only at 25 µM; 0.58% of 360,000 active; AID 651699; in the data active means inhibition above about 36%
FAS TE block = FAS thioesterase (human) inhibition; P49327; 0.67% of 360,000 active; recombinant FAS-TE, OMFH fluorogenic substrate, fluorescence endpoint; inhibition, % at 15 µM;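 active means compounds whose normalised, plate-corrected inhibition of enzyme fluorescence in the single-dose primary screen is 50% or more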;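 further: 0% = DMSO with enzyme and 100% = substrate without enzyme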
proKLK7 act = activators of human kallikrein-7 zymogen | P49862 | purified proKLK7, EDANS-DABCYL substrate fluorescence; 100% is mature enzyme control, 0% vehicle | activation, % at 7 µM | 0.9% of 370,000 active;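 active means activation above the mean of all tested compounds plus 3 SD, computed per campaign excluding outliers beyond control limits, cut at about 13% in these data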
PfG6PD inh = PfG6PD (Plasmodium falciparum) enzyme inhibition. AID 504690. 0.78% of 350,000 active. inhibition, % at 20 µM. PfGluPho enzyme, NADPH resazurin-diaphorase fluorescence;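 active means inhibition reaching at least a set limit at 20 µM in the primary screen, cut at about 59% in these data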;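 further: 0% = DMSO wells with substrate and 100% = DMSO wells lacking glucose-6-phosphate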
FAS-TE inh conf = confirmation of human fatty acid synthase thioesterase inhibitors; shares compounds with FAS TE block; recombinant FAS-TE, OMFH fluorogenic substrate, fluorescence; inhibition, % at 15 µM; 45% of 2,300 active;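 active means compounds inhibiting the enzyme by at least 50% at 15 µM in any one of the replicates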;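 further: 0% = enzyme with DMSO only and 100% = wells lacking enzyme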
* hit, by the source's call; i = inactive; . = no result given.

SMILES	Neddylation inh	FAS TE block	proKLK7 act	PfG6PD inh	FAS-TE inh conf
Cc1ccc(-c2nnc(SCC(=O)N/N=C/c3c(C)nn(-c4ccccc4)c3C)n2-c2ccc(C)cc2)cc1	i	61.6*	0.3	-8.4	16.2
COc1ccc2c(c1)OC[C@H]1[C@@H]2N2C(=O)[C@@H](C)NC(=O)[C@@]2(C)[C@H]1c1ccccc1	i	-7.8	0.0	3.7	.
CCCCN(CCCC)C(=O)CSc1nnc2n(C)c(=O)c3c4c(sc3n12)CCCC4	i	17.5	0.0	6.2	.
CC(=O)Nc1ccc(-c2cc(N)n(-c3ccccc3)n2)cc1	i	-6.5	-0.2	7.3	.
O=S(=O)(Nc1ccc(-c2csc(-c3ccccc3)n2)cc1)c1ccccc1	i	58.7*	-0.5	13.4	43.6*
Cc1cc(Cl)ccc1OC(C)C(=O)Nc1ccc([N+](=O)[O-])cn1 (stereo not given)	i	52.1*	0.2	18.2	21.8
CS(=O)(=O)c1ccc(-c2csc(C(O)c3cccc(Cl)c3)n2)cc1 (stereo not given)	i	52.3*	-1.1	.	17.3
Cc1cc(/C=N/n2c(COc3ccccc3)nc3ccccc3c2=O)c(O)c([N+](=O)[O-])c1	i	60.2*	0.0	-10.0	8.8
C=C(C)/C=C1/C(Cc2ccccc2)N(CC2CC2)C(=N)N1C(=O)OCc1ccccc1 (stereo not given)	.	.	0.3	.	.
O=C(/C=C/c1cccc([N+](=O)[O-])c1)NCc1ccc2c(c1)OCO2	i	67.5*	-0.8	-10.1	82.3*
Cc1cc(C)cc(N(CC(=O)N2CCn3c2nc2ccccc23)S(=O)(=O)c2c(C)noc2C)c1	i	65.3*	-0.7	4.7	27.6
Cc1ccc(S(=O)(=O)N2C[C@H]3C(=O)C[C@@H]4C(=O)N(c5ccccc5)C(=O)[C@@H]4[C@@H]3C[C@H]2c2cccc(Cl)c2)cc1	i	85.0*	-0.8	.	1.5
COc1ccc(NC(=O)/C(Cl)=C(/Cl)S(=O)Cc2ccc(Cl)cc2)cn1 (stereo not given)	i	61.5*	-0.3	39.5	68.3*
COC(=O)c1cc2c(C)nn(-c3ccccc3)c2s1	i	10.1	-2.4	-2.6	.
Cc1ccc(S(=O)(=O)N(CCc2ccccc2)CC(=O)N2CCOCC2)cc1	.	.	-0.8	.	.
COc1ccc(-c2nc3ccccc3n2OCC(=O)O)cc1	i	-1.9	-0.1	20.9	.
CCOC1=C2[C@@H](CN(S(=O)(=O)c3ccc(C)cc3)[C@H]2c2ccccc2)[C@H]2C(=O)N(Cc3ccccc3)C(=O)[C@H]2C1	i	76.1*	0.7	.	19.0
NC(=O)c1ccc(NC(=O)COC(=O)c2cc([N+](=O)[O-])ccc2N2CCOCC2)cc1	i	36.4	0.2	4.4	.
CC1C(=O)N(c2ccc(S(=O)(=O)N(C)C)cc2)C1(/C=C/c1ccccc1)C(=O)NC1CCCC1 (stereo not given)	i	60.9*	0.3	20.9	32.7
O=C(COc1ncnc2ccccc12)Nc1ccc(Cl)c([N+](=O)[O-])c1	i	67.8*	-0.2	-8.2	66.5*
O=c1[nH]c2cc(O)ccc2c2ccccc12	i	-3.8	-19.2	.	.
Cc1ccsc1C(=O)N1CCC1(C)C(=O)NS(=O)(=O)c1ccc(Br)cc1 (stereo not given)	i	-7.1	0.0	.	.
CCCOc1ccc(F)cc1-c1cc(C(=O)NCc2cc(OC)cc(OC)c2)[nH]n1	i	17.7	-0.7	.	.
O=C1CC(/C=C/c2ccccc2)(C(=O)NC2CCCC2)N1c1ccc(S(=O)(=O)N2CCCC2)cc1 (stereo not given)	i	74.7*	0.3	-2.5	8.7
O=C(CSc1nc2ccccc2[nH]1)NN=Cc1c(F)cccc1Cl	.	.	1.2	.	.
SMILES	Neddylation inh	FAS TE block	proKLK7 act	PfG6PD inh	FAS-TE inh conf
O=C(c1cc(-c2cccs2)nc2ccccc12)N1CCN(S(=O)(=O)c2ccccc2)CC1	i	47.9	-34.7	10.0	.
CCOC1=C2[C@H](c3ccc(Cl)cc3)N(S(=O)(=O)c3ccc(C)cc3)C[C@H]2n2c(=O)n(-c3ccccc3)c(=O)n2C1	i	55.7*	-0.3	.	12.8
Cc1ccc(S(=O)(=O)c2cc3c(=O)n4cccc(C)c4nc3n(C3CCCCC3)c2=N)cc1	i	7.0	.	4.3	.
O=C(C1CCCN(S(=O)(=O)c2ccc([N+](=O)[O-])cc2)C1)N1CCN(Cc2ccccc2)CC1 (stereo not given)	.	.	-0.2	.	.
CCc1ccc(C2(O)CC(C(F)(F)F)=NN2C(=O)Cc2ccc([N+](=O)[O-])cc2)cc1 (stereo not given)	i	52.1*	-0.3	-13.8	17.5
O=C(Cn1nc(-c2cccs2)ccc1=O)Nc1ccc(Br)cc1	i	8.0	0.5	8.0	.
Cc1ccc(-c2cc(C(=O)NN=Cc3cccc(Oc4ccccc4)c3)[nH]n2)cc1C	.	.	0.3	.	.
Cc1ccc(-c2cc(-c3nnc(SCC(=O)Nc4cccc5ccccc45)n3N)[nH]n2)cc1	.	.	-0.6	.	.
COc1ccc(OC)c(S(=O)(=O)N2CCC(C(=O)NCC3COCCO3)CC2)c1 (stereo not given)	.	.	0.2	.	.
COC(=O)[C@]12C[C@H](CC(=O)N3CCC(c4ccccc4)CC3)C(=O)N(Cc3ccco3)C1=C[C@H](C1CCCC1)O[C@@H]2C	.	.	0.3	.	.
COC(=O)c1cc(NC(=S)NCc2ccc(Cl)cc2)cc(C(=O)OC)c1	i	50.9*	0.2	17.1	36.5
O=C(CSc1nc2ccccc2c(=O)n1-c1ccc(F)cc1)Nc1ccc(N2CCOCC2)cc1	i	-1.4	-0.5	-11.2	.
O=C(CCCC1=NS(=O)(=O)c2ccccc2N1)N1CCN(c2ccccc2Cl)CC1	.	.	0.4	.	.
COc1ccc(C(C)c2cn(C)c3ccccc23)cc1 (stereo not given)	.	.	0.1	.	.
Cc1ccccc1Cn1cc(CN2[C@@H](Cc3ccccc3)COc3cc(Br)ccc3S2(=O)=O)nn1	.	.	0.2	.	.
CC[C@@H]1C(c2cccc(Cl)c2)=NN(c2ccc(Br)cc2)[C@H]1C(=O)N1CCOC1=O	.	41.9	.	20.5	.
C=CCN1c2ccccc2[C@]23C[C@@H](C(=O)OC)N(C(=O)NCCC)C2=NC(C(=O)OC)=C(C(=O)OC)[C@H]13	i	78.8*	-0.4	3.0	30.8
CC(C)(C)N(Cc1ccccc1)C(=O)COC(=O)c1ccc([N+](=O)[O-])o1	i	50.4*	-0.2	16.0	51.9*
CCc1cccc(C)c1NC(=O)COC(=O)c1cc([N+](=O)[O-])ccc1N1CCOCC1	i	67.7*	0.1	-13.5	69.5*
COc1ccc(N2CCN(CCCNC(=O)COc3ccc(F)cc3)CC2)cc1	.	.	0.2	.	.
CC(C)(C)c1ccc(/C=N/Nc2ccc(C(=O)O)cc2)cc1	i	63.9*	-0.6	4.7	76.5*
Cc1nn(-c2ccccn2)c2c1C(c1ccccc1Cl)C1=C(N2)c2ccccc2C1=O (stereo not given)	i	53.0*	-0.1	-13.8	3.3
COc1ccc(C(=O)Nc2nc3ccccc3[nH]2)cc1OC	i	-9.1	0.1	4.5	.

Bioassay records (PubChem BioAssay)
